Results from the supplement of paper PMC8387472.
± gives the standard deviation of the averaged measurements.

system: mESC LDLR-Dup GFP reporter (SpCas9 MH-deletion repair); assay: fraction of GFP+ cells relative to DMSO control (fold change); higher = more MH-deletion repair to in-frame LDLR (or more editing); details: 2 µM; 7 days post-transfection

SMILES | fraction of GFP+ cells
NC(=O)c1ccccn1 [Picolinamide] | 1.08 ± 0.046
Cc1cc(O)c2c(c1)C(=O)c1cc(O)cc(O)c1C2=O [Emodin] | 1.12 ± 0.16
O=C(O)CCCc1ccccc1 [Sodium Phenylbutyrate] | 0.708 ± 0.082
Nc1nc(=O)c2c([nH]1)NC[C@H](CNc1ccc(C(=O)N[C@@H](CCC(=O)O)C(=O)O)cc1)N2C=O [Calcium Levofolinate] | 1.1 ± 0.47
CN(N=O)C(=O)NC1C(O)OC(CO)C(O)C1O (stereo not drawn) [Streptozotocin (STZ)] | 2.1 ± 0.29
CCc1c(Cl)c(O)c(Cl)c(O)c1C(=O)O[C@H]1[C@H](O)[C@H](OC)[C@H](OC/C2=C\C=C\C[C@H](O)/C(C)=C/[C@H](CC)[C@@H](O[C@@H]3OC(C)(C)[C@@H](OC(=O)C(C)C)[C@H](O)[C@@H]3O)/C(C)=C/C(C)=C/C[C@@H]([C@@H](C)O)OC2=O)O[C@@H]1C [Fidaxomicin] | 2.81 ± 0.44
CS(=O)(=O)c1ccc(-c2cnc(N)c(C(=O)Nc3ccccc3)n2)cc1 | 0.582 ± 0.061
O=NN(CCCl)C(=O)NC1CCCCC1 [Lomustine] | 1.11 ± 0.11
